Reference: PMC4552634, “A New Set of Chemical Starting Points with Plasmodium falciparum Transmission-Blocking Potential for Antimalarial Drug Discovery” (PLoS ONE, 2015)
Read-outs that look alike come from different tables or passages of the source. The whole screen tested about 13,000 compounds, of which about 3,200 (25%) showed an effect of 50% or more. Some of the results follow.

Tested on: P. falciparum stage V gametocytes
Parameters: BacTiter-Glo ATP luminescence viability of purified stage V gametocytes in 384-well plates, per cent inhibition versus DMSO
Details: 48 h, 5 µM, inhibitor

| SMILES | % Inhibition [%] | % Inhibition (% Inhibition) [%] |
| --- | --- | --- |
| Cc1cccc(C)c1CNc1nc(N2CCOCC2)cc2c(C)c(C)[nH]c12 [TCMDC-134210] | 43.54 | – |
| Cc1c(-c2ccc(C(=O)NC3CC(C)(C)NC(C)(C)C3)cc2)[nH]c2cc(Cl)c(Cl)cc12 [TCMDC-140975] | 52.66 | – |
| O=C(C=Cc1ccccc1Br)NC1CCC(CN2CCC(c3c[nH]c4ccccc34)CC2)CC1 (stereo not drawn) [TCMDC-139917] | – | 13.62 |
| O=C(/C=C/c1ccccc1Cl)NC1CCC(CN2CCC(c3c[nH]c4ccccc34)CC2)CC1 (stereo not drawn) [TCMDC-139714] | – | 34.23 |
| O=C(/C=C/c1ccccc1O)NC1CCC(CN2CCC(c3c[nH]c4ccccc34)CC2)CC1 (stereo not drawn) [TCMDC-139705] | – | 20.65 |
| O=C(/C=C/c1ccccc1Cl)NC1CCC(CN2CCC(c3c[nH]c4ccccc34)CC2)CC1 (stereo not drawn) [TCMDC-139699] | – | 83.67 |
| O=C(NCCCCCCNCc1ccc(-c2ccccc2)cc1)Nc1ccc(Cl)c(Cl)c1 [TCMDC-140706] | 4.226 | – |
| O=C(C=Cc1cccc(Cl)c1Cl)NC1CCC(CN2CCC(c3c[nH]c4ccccc34)CC2)CC1 (stereo not drawn) [TCMDC-139920] | – | -3.877 |
| OC(CNc1ccnc(Nc2cccc(Cl)c2)n1)c1ccccc1C(F)(F)F (stereo not drawn) [TCMDC-136578] | -37.8 | – |
| CCn1c(-c2nonc2N)nc2c(Cl)ncc(O[C@H](CCN)c3ccccc3F)c21 [TCMDC-133566] | -5.634 | – |
| C=CCOc1ccc(C(=O)Nc2nonc2-c2ccc(OC)c(OC)c2)cc1 [TCMDC-125178] | 71.05 | – |
| O=C(C=Cc1ccccc1Br)NC1CCC(CN2CCC(c3c[nH]c4ccccc34)CC2)CC1 (stereo not drawn) [TCMDC-139905] | – | 19.58 |
| O=C(/C=C/c1ccccc1O)NC1CCC(CN2CCC(c3c[nH]c4ccccc34)CC2)CC1 (stereo not drawn) [TCMDC-139720] | – | 84.95 |
| Cc1[nH]nc2cc(Nc3nccc(Nc4ccc(Oc5ccccc5)cc4)n3)ccc12 [TCMDC-138573] | 32.4 | – |
| O=C(Nc1ccc(N2CCC(Nc3ccccn3)CC2)cc1)c1cnc(Cl)c(Cl)c1 [TCMDC-134629] | 28.05 | – |
| O=C(C=Cc1ccccc1C(F)(F)F)NC1CCC(CN2CCC(c3c[nH]c4ccccc34)CC2)CC1 (stereo not drawn) [TCMDC-139903] | – | 54.81 |
| O=C(C=Cc1ccccc1C(F)(F)F)NC1CCC(CN2CCC(c3c[nH]c4ccccc34)CC2)CC1 (stereo not drawn) [TCMDC-139915] | – | 18.99 |
| Cc1[nH]c2ccccc2c(=O)c1Br [TCMDC-137427] | 12.8 | – |
